According to PubChem BioAssay (NCI):
Compounds without any hit were thinned out: in the full panel of roughly 83,000, 20% have a hit.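 Values shown are percent growth following 48 h exposure of cells in 96-well plates to a single concentration of compound; below 10 was considered active.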 Activity calls are given as the source filed them.

Columns and labels:
Assay in all cases: NCI-60 one-dose screen, 48 h (100 = growth as untreated, 0 = no growth, -100 = all killed)
Conditions in all cases: 10 µM
RPMI-8226 leukemia = system: RPMI-8226 leukemia
OVCAR-8 ovarian = system: OVCAR-8 ovarian
OVCAR-4 ovarian = system: OVCAR-4 ovarian
SK-OV-3 ovarian = system: SK-OV-3 ovarian
IGROV1 ovarian = system: IGROV1 ovarian
OVCAR-3 ovarian = system: OVCAR-3 ovarian
HS 578T breast = system: HS 578T breast
NCI/ADR-RES ovarian = system: NCI/ADR-RES ovarian
T-47D breast = system: T-47D breast
BT-549 breast = system: BT-549 breast
MDA-MB-435 melanoma = system: MDA-MB-435 melanoma
SW-620 colon = system: SW-620 colon
MCF7 breast = system: MCF7 breast
HCT-116 colon = system: HCT-116 colon
HCC-2998 colon = system: HCC-2998 colon
KM12 colon = system: KM12 colon
MDA-MB-468 breast = system: MDA-MB-468 breast
OVCAR-5 ovarian = system: OVCAR-5 ovarian

Measured: growth

COc1ccc(N2N=C(c3ccc4c(c3)OCCO4)CC2c2cccc(NC(=O)CCCNS(=O)(=O)c3ccc(F)cc3)c2)cc1 (stereo not drawn)
inactive: RPMI-8226 leukemia 41.2% | OVCAR-8 ovarian 87.7% | OVCAR-4 ovarian 60% | SK-OV-3 ovarian 101% | IGROV1 ovarian 81.5% | OVCAR-3 ovarian 81.3% | HS 578T breast 78.7% | NCI/ADR-RES ovarian 88.5% | T-47D breast 63.3% | BT-549 breast 78.3% | MDA-MB-435 melanoma 69.7% | SW-620 colon 95.2% | MCF7 breast 60.7% | HCT-116 colon 73.3% | HCC-2998 colon 77.1% | MDA-MB-468 breast 60.8%
active: KM12 colon -92.8%

CN1CCN(c2ccc(Nc3nc(NCCCNC(=O)C4CCCCC4)c4sccc4n3)cc2)CC1
inactive: OVCAR-8 ovarian 57.5% | OVCAR-5 ovarian 67.3% | OVCAR-4 ovarian 48.9% | SK-OV-3 ovarian 98% | IGROV1 ovarian 76.9% | OVCAR-3 ovarian 33.4% | HS 578T breast 42.9% | NCI/ADR-RES ovarian 74.3% | T-47D breast 36.6% | MDA-MB-435 melanoma 34% | SW-620 colon 40% | MCF7 breast 23.1% | HCT-116 colon 30.8% | HCC-2998 colon 59.5% | KM12 colon 63.7% | MDA-MB-468 breast 49.1%
active: RPMI-8226 leukemia -12.3%

Cc1ccc(/C(N)=N/c2sc(-c3ccccc3)nc2-c2ccccc2)cc1
inactive: RPMI-8226 leukemia 59.9% | OVCAR-8 ovarian 91.4% | OVCAR-4 ovarian 72% | SK-OV-3 ovarian 87.1% | IGROV1 ovarian 94.3% | OVCAR-3 ovarian 84.7% | HS 578T breast 95% | NCI/ADR-RES ovarian 89.9% | T-47D breast 58.3% | BT-549 breast 88.4% | MDA-MB-435 melanoma 79.6% | SW-620 colon 79.4% | MCF7 breast 55.9% | HCT-116 colon 53.5% | HCC-2998 colon 79.8% | KM12 colon 41.4% | MDA-MB-468 breast 75.6%

Cc1ccc(NC(=O)c2ccc(-n3c(=O)[nH]c4ccccc4c3=O)cc2)cc1
inactive: RPMI-8226 leukemia 133% | OVCAR-8 ovarian 52.9% | OVCAR-5 ovarian 106% | OVCAR-4 ovarian 98.8% | SK-OV-3 ovarian 82.5% | IGROV1 ovarian 103% | HS 578T breast 78.3% | NCI/ADR-RES ovarian 80.2% | T-47D breast 80.4% | BT-549 breast 24.4% | MDA-MB-435 melanoma 102% | SW-620 colon 113% | MCF7 breast 87.5% | HCT-116 colon 92.4% | HCC-2998 colon 108% | KM12 colon 96.7% | MDA-MB-468 breast 82.2%

O=C(Nc1ccc(I)cc1)Nc1nc2ccc([N+](=O)[O-])cc2s1
active: RPMI-8226 leukemia -71.7% | OVCAR-8 ovarian -76.1% | OVCAR-5 ovarian -98.4% | OVCAR-4 ovarian -77.3% | SK-OV-3 ovarian -69.9% | IGROV1 ovarian -95.7% | OVCAR-3 ovarian -92% | HS 578T breast -64.9% | NCI/ADR-RES ovarian -88.4% | T-47D breast -85.9% | MDA-MB-435 melanoma -96.1% | SW-620 colon -80.4% | MCF7 breast -93.6% | HCT-116 colon -100% | HCC-2998 colon -95.6% | KM12 colon -93.3% | MDA-MB-468 breast -97.2%

O=C(c1ccc(Cl)cc1)C1[C@H](c2ccc(Br)cc2)[C@@H](c2ccccc2)NC12C(=O)Nc1ccc(Cl)cc12 (stereo partly drawn)
inactive: SK-OV-3 ovarian 11.5%
active: RPMI-8226 leukemia -15.4% | OVCAR-8 ovarian -55% | OVCAR-5 ovarian -89.5% | OVCAR-4 ovarian 3.2% | IGROV1 ovarian -72.4% | OVCAR-3 ovarian -88% | HS 578T breast -14% | NCI/ADR-RES ovarian -89.9% | T-47D breast 8.01% | MDA-MB-435 melanoma -84.9% | SW-620 colon -76.4% | MCF7 breast -39.7% | HCT-116 colon 5.1% | HCC-2998 colon -94.9% | KM12 colon -26.6% | MDA-MB-468 breast -90%

O=S(=O)(c1ccc(Cl)cc1)c1nc(-c2ccccc2)oc1S(=O)(=O)c1ccc(Cl)cc1
inactive: RPMI-8226 leukemia 36.3% | OVCAR-8 ovarian 81.5% | OVCAR-4 ovarian 92.8% | SK-OV-3 ovarian 94% | IGROV1 ovarian 91.7% | OVCAR-3 ovarian 89.1% | HS 578T breast 87.4% | NCI/ADR-RES ovarian 81.2% | T-47D breast 78.8% | BT-549 breast 142% | MDA-MB-435 melanoma 82.3% | SW-620 colon 46.8% | MCF7 breast 36.3% | HCT-116 colon 58.9% | HCC-2998 colon 95.8% | KM12 colon 93.2% | MDA-MB-468 breast 76%

Cc1ccc(-c2nc3ccc(C(=O)N=Nc4c(O)[nH]c5ccc([N+](=O)[O-])cc45)cc3[nH]2)cc1
inactive: RPMI-8226 leukemia 104% | OVCAR-8 ovarian 75.3% | OVCAR-5 ovarian 101% | OVCAR-4 ovarian 55.2% | SK-OV-3 ovarian 78.9% | IGROV1 ovarian 89.2% | HS 578T breast 74.6% | NCI/ADR-RES ovarian 103% | T-47D breast 51.8% | BT-549 breast 98.7% | MDA-MB-435 melanoma 62.6% | SW-620 colon 42.2% | MCF7 breast 65.9% | HCT-116 colon 12.7% | HCC-2998 colon 54% | KM12 colon 104% | MDA-MB-468 breast 59%

CN1C(=O)/C(=C/c2ccc3ncsc3c2)NC1=NC12CC3CC(CC(O)(C3)C1)C2
inactive: OVCAR-8 ovarian 16% | OVCAR-4 ovarian 32% | SK-OV-3 ovarian 18.6% | NCI/ADR-RES ovarian 10.8% | T-47D breast 11.7% | MDA-MB-435 melanoma 27.4% | HCT-116 colon 17.3% | HCC-2998 colon 10.1% | KM12 colon 10.4%
active: RPMI-8226 leukemia -7.67% | IGROV1 ovarian 8.51% | OVCAR-3 ovarian 0.338% | HS 578T breast -10.5% | BT-549 breast -39.9% | SW-620 colon 5.62% | MCF7 breast -20.1% | MDA-MB-468 breast -5.71%
